Measured values from PubChem BioAssay AID1345085 (National Center for Advancing Translational Sciences (NCATS), 2018).
Inconclusive results are not listed. Active and inactive are the calls of the source. The call rests on the fitted dose curve; in most records, active means well fitted cell-killing curve with a large enough effect; inconclusive means small, poorly fitted or top-dose-only effect, or effect the other way; inactive means no such curve, though single readings can be large or run the other way.

Each molecule was assayed on SKOV3 (assay: Confirmatory qHTS for gynecologic anti-cancer compounds from libraries of approved drugs and bioactive compounds). Conditions: gynecologic cancer cell panel viability, ATPlite luminescence, 48 h; series mostly up to 57.6 µM; activity change, negative = viability loss: at the top concentration.
Method in brief: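 ATP-based luminescent viability (ATPlite) after 48 h drug treatment at 37 °C, 5% CO2, across 57.5 uM–0.977 nM in 1:3 steps. Cells seeded at 1,000 per well 16 h beforehand; IC50 values computed, HEK 293T as selectivity control.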
Further: nearly all actives have a fitted effect of over 55% in size.
On the % scale 0 is the no-effect control and ±100 the full control effect.

| SMILES | activity change, negative = viability loss |
| --- | --- |
| C=C(C)[C@H]1Cc2c(ccc3c2O[C@@H]2COc4cc(OC)c(OC)cc4[C@@H]2C3=O)O1 | -0.143% (inactive) |
| C[C@]12CC[C@H]3[C@@H](CCC4=CC(=O)CC[C@@H]43)[C@@H]1CC[C@@H]2OC(=O)CCc1ccccc1 | 5.75% (inactive) |
| CCOc1ccccc1-n1c(C(C)N2CCN(C(=O)COc3ccc(Cl)cc3)CC2)nc2ccccc2c1=O (stereo not given) | -5.99% (inactive) |
| O=C(O)Cc1ccccc1 | 3.73% (inactive) |
| CCC(=O)O[C@H]1CC[C@H]2[C@@H]3CCC4=CC(=O)CC[C@]4(C)[C@H]3CC[C@]12C | -1.78% (inactive) |
